# Measurements taken from ChEMBL document CHEMBL3988442, “University of Dundee, Small-Polar-MMV Screening Library” (2021).
# Hit rate of the full screen: of about 38,000 compounds, about 1,200 (3.2%) showed an effect of 50% or more. The median lay at about -58%. What follows is part of a selection rich in strong results, with near analogues and random picks from the rest.
# Tested on: Plasmodium falciparum
# Experiment: Calibr Malaria Delayed Death Assay SOP
# Assay type: functional, organism-based
# Design: scale not given: in the data most compounds retested in dose-response had high values
# Settings: concentration 4.99e-06 (unit not given; other assays of the set use mol/L)
row,SMILES,Percent Effect
1,O=C1CC(c2ccc3c(c2)OCO3)c2cnn(C3CCCC3)c2N1 (centres undefined),-69.51%
2,Cc1noc([C@@H]2CCO[C@@H]3CCN(Cc4nccs4)C[C@@H]32)n1,-49.2%
3,CCc1nc2n(n1)CC(NCc1noc(-c3ccc(C)cc3)n1)CC2 (centres undefined),-102.8%
4,CCCc1cc(N2CCC(Cc3cccc(C(N)=O)c3)C2)nc(C)n1 (centres undefined),-73.24%
5,COCCNC(=O)C[C@@H]1COC[C@H]2CN(C(=O)C3CCOCC3)C[C@@H]12,-84.55%
6,Cc1ccc(NC(=O)Nc2cnc(N3CCN(C)CC3)nc2)cc1,58.27%
7,Cc1cc(C)cc(S(=O)(=O)NCC2CNCCOC2)c1 (centres undefined),6.797%
8,Cc1ccc(OCCCC(=O)NC(C)c2nnc3n2CCC3)cc1 (centres undefined),-64.5%
9,O=C(c1ccoc1)N1CCC2(CCCN(c3ncc(F)cn3)C2)C1 (centres undefined),-22.39%
10,OCCN1CCN(Cc2cc(Cl)cc3cccnc23)CC1,-35.44%
11,O=S1(=O)CCN2C(=N1)Oc1ccc(S(=O)(=O)N3CCCC3)cc12,-88.45%
12,O=C1CCNc2ccc(F)cc2CN1Cc1ccccc1,-35.83%
13,CCc1ccc(S(=O)(=O)N2CCCC(c3ncc[nH]3)C2)s1 (centres undefined),13.27%
14,COc1ccccc1OC1CN(C(=O)C(c2ccc(F)cc2)N(C)C)C1 (centres undefined),0.4692%
15,CC(C)CC(=O)N1CCC2(CC1)OC(C(N)=O)Cn1ccnc12.O=C(O)C(F)(F)F (centres undefined),-41.43%
16,CC(C)CC(=O)NCCCn1cncn1,-49.15%
17,Cc1cccc(NC(=O)[C@@H]2CCCN2Cc2nc(C)c(C)o2)n1,-28.43%
18,CNC(=O)CS(=O)(=O)NC1CCC(C)CC1 (centres undefined),0.5939%
19,Cc1nc(C)n(CC2CCCN2Cc2ccn(-c3ccccc3)n2)n1 (centres undefined),-118.1%
20,OCCN1CCN(CC(O)c2ccc(OC(F)(F)F)cc2)CC1 (centres undefined),-7.34%
21,COc1cc2nc(NCc3scnc3C)nc(N)c2cc1OC,89.32%
22,O=C(O)C(F)(F)F.O=C(O)C(F)(F)F.O=C(c1ccco1)N1C[C@H]2CCCN(Cc3ccncc3)[C@H]2C1,-22.95%
23,COCCN(C)C(=O)NCCc1coc(-c2ccc(C)cc2)n1,-79.36%
24,O=C(CCc1ccccc1)NCC1CCN(Cc2ccccc2)CC1,43.31%
25,CC(=O)N(C)CC(=O)NCC1(c2cccc(C)c2)CCCC1,-51.91%

row,SMILES,Percent Effect
1,Cc1cccc(NC(=O)CN(C)C(=O)c2scnc2C)n1,-36.36%
2,Cc1nc(CNC(=O)NC(C)c2ccc3c(c2)OCCO3)cs1 (centres undefined),-69.15%
3,CN(Cc1cccs1)Cc1nnsc1Cl,-133.9%
4,O=C(COCC(=O)N(c1ccccc1)c1ccccc1)N1CCOCC1,-115.4%
5,COCC1CC2(CCN(Cc3cccc(C#N)c3)CC2)CN1C(C)C.O=C(O)C(F)(F)F.O=C(O)C(F)(F)F (centres undefined),72.4%
6,COc1ccc(F)c(CN2CCCC(O)(CNC3CCCCC3)C2=O)c1 (centres undefined),69.02%
7,O=C(O)Cn1nc(C2CC2)c2c(-c3ccco3)ccnc21,-116%
8,CC(=O)Nc1ccc(CNCC(O)c2ccccc2)cc1 (centres undefined),6.789%
9,CCN(CC)C(CNS(=O)(=O)NCc1ccccc1)c1ccco1 (centres undefined),65.52%
10,CCS(=O)(=O)N1CCc2c(CN3CCOCC3)cncc2C1.Cl.Cl,-14.39%
11,O=C1COc2cc(C(=O)NS(=O)(=O)c3ccc(F)cc3)ccc2N1,-21.19%
12,CN(C)CC(C)(C)CN1CCC(c2ccnc(-c3cccc(O)c3)c2)C1 (centres undefined),69.12%
13,Cc1cc(NC(=O)NC(C)CN2CCN(c3ccccc3)CC2)on1 (centres undefined),58.09%
14,Fc1ccc(CN2CCC3(CCCN(c4nncs4)C3)C2)cc1.O=C(O)C(F)(F)F (centres undefined),-107.3%
15,COCCNC(=O)N1CCCCC1CNC(=O)Nc1ccccc1 (centres undefined),-90.53%
16,Cc1cccc(OCC(O)CNCc2c(C)nn(C)c2N(C)C)c1 (centres undefined),22.52%
17,COc1cc(CNC(C)Cn2cccn2)cc2c1OCO2.Cl (centres undefined),-35.84%
18,O=C(O)C(F)(F)F.O=C(O)C(F)(F)F.O=C1COC2(CCN(Cc3cccnc3)CC2)CN1c1ccccc1,-17.97%
19,CCc1nc(C(=O)N(CC)CC(=O)Nc2cc(Cl)ccc2C)c[nH]1,-127.3%
20,CCN(C(C)c1cccc(O)c1)S(=O)(=O)c1cccnc1 (centres undefined),75.64%
21,Cl.O=C1CC2(CCCNC2)C(=O)N1Cc1ccccc1 (centres undefined),-18.54%
22,N#Cc1cccc(CN2CC[C@@H]3CO[C@@H](CN4CCCC4)[C@@H]3C2)c1.O=C(O)C(F)(F)F.O=C(O)C(F)(F)F,9.568%
23,COc1ccccc1C1CC(=O)Nc2c1c(=O)[nH]n2C(C)C (centres undefined),-127.8%
24,CN(C)c1nc2c(c(NCc3cc(O)ncn3)n1)CCCC2,89.31%
